Results as given in PubChem BioAssay AID1159580 (chemical genetic matrix, 2015).
The whole screen tested about 5,500 compounds, of which about 2,000 (36%) were called active. Inconclusive results (about 18%) are left out. Cut-off read from the data, not from the text of the source: active = normalized growth mostly below about 0.91 (no sharp cut-off); inconclusive = no clear call, values can overlap the other calls; inactive = mostly above about 0.92. This is one part of the list.

Assay: chemical genetic growth profiling, strain panel (AID 1159580);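 note: tested at 20 µM; growth read once vehicle control cultures reached saturation at 30 °C; 1 = growth at the plate median or of vehicle wells; lower values mean less growth of the strain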
Details: S. cerevisiae deletion strains, growth OD
[1] = locus YCL061C, strain MRC1, active compounds read low

Measured: normalized growth

CCOC(=O)c1c(C)c(Cl)c(O)c(Cl)c1O
active: locus YAL021C, strain ccr4, active compounds read low 0.682 | locus YAL026C, strain drs2, active compounds read low 0.469 | locus YAL030W, strain snc1, active compounds read low 0.692 | locus YBL061C, strain skt5, active compounds read low 0.637 | locus YBR009C, strain hhf1, active compounds read low 0.407 | locus YBR023C, strain chs3, active compounds read low 0.589 | locus YBR171W, strain sec66, active compounds read low 0.619 | locus YBR231C, strain swc5, active compounds read low 0.469 | locus YBR279W, strain paf1, active compounds read low 0.686 | locus YCL011C, strain gbp2, active compounds read low 0.499 | locus YCL016C, strain dcc1, active compounds read low 0.495 | [1] 0.408 | locus YCL069W, strain vba3, active compounds read low 0.407 | locus YCR088W, strain abp1, active compounds read low 0.517 | locus YDL005C, strain med2, active compounds read low 0.76 | locus YDL040C, strain nat1, active compounds read low 0.663 | locus YDR001C, strain nth1, active compounds read low 0.516 | locus YDR069C, strain doa4, active compounds read low 0.72 | locus YDR137W, strain rgp1, active compounds read low 0.266 | locus YDR159W, strain sac3, active compounds read low 0.459 | locus YDR195W, strain ref2 0.697 | locus YDR297W, strain sur2, active compounds read low 0.677 | locus YDR334W, strain swr1, active compounds read low 0.361 | locus YDR335W, strain msn5, active compounds read low 0.517 | locus YDR392W, strain spt3, active compounds read low 0.0936 | locus YEL003W, strain gim4, active compounds read low 0.397 | locus YEL037C, strain rad23, active compounds read low 0.666 | locus YEL061C, strain CIN8 (second series), active compounds read low 0.171 | locus YER015W, strain faa2, active compounds read low 0.652 | locus YER016W, strain bim1, active compounds read low 0.559 | locus YER111C, strain swi4, active compounds read low 0.189 | locus YER155C, strain BEM2 (second series), active compounds read low 0.15 | locus YFR010W, strain ubp6, active compounds read low 0.696 | locus YGL167C, strain pmr1, active compounds read low 0.67 | locus YGL173C, strain kem1, active compounds read low 0.512 | locus YGL227W, strain vid30, active compounds read low 0.188 | locus YGL240W, strain doc1, active compounds read low 0.375 | locus YGL253W, strain hxk2, active compounds read low 0.254 | locus YHR013C, strain ard1, active compounds read low 0.634 | locus YHR027C, strain rpn1, active compounds read low 0.719 | locus YHR142W, strain chs7, active compounds read low 0.245 | locus YJL092W, strain hpr5, active compounds read low 0.456 | locus YJL095W, strain BCK1 (second series), active compounds read low 0.292 | locus YJL115W, strain asf1, active compounds read low 0.667 | locus YJL129C, strain trk1, active compounds read low 0.261 | locus YJL154C, strain vps35, active compounds read low 0.702 | locus YJL164C, strain tpk1, active compounds read low 0.467 | locus YJL166W, strain qcr8, active compounds read low 0.448 | locus YJL187C, strain SWE1, active compounds read low 0.61 | locus YKL160W, strain elf1, active compounds read low 0.454 | locus YKR026C, strain gcn3, active compounds read low 0.697 | locus YKR091W, strain srl3, active compounds read low 0.677 | locus YLL001W, strain dnm1, active compounds read low 0.563 | locus YLL026W, active compounds read low 0.436 | locus YLL041C, strain sdh2, active compounds read low 0.635 | locus YLR027C, strain aat2, active compounds read low 0.517 | locus YLR221C, strain rsa3, active compounds read low 0.398 | locus YLR258W, strain gsy2, active compounds read low 0.561 | locus YLR262C, strain YPT6 (second series), active compounds read low 0.277 | locus YLR320W, strain mms22, active compounds read low 0.27 | locus YLR342W, strain FKS1, active compounds read low 0.369 | locus YLR357W, strain rsc2, active compounds read low 0.64 | locus YLR370C, strain arc18, active compounds read low 0.701 | locus YLR384C, strain iki3, active compounds read low 0.681 | locus YML120C, strain ndi1, active compounds read low 0.409 | locus YMR058W, strain fet3, active compounds read low 0.429 | locus YMR125W, strain sto1, active compounds read low 0.259 | locus YMR129W, active compounds read low 0.651 | locus YMR205C, strain PFK2, active compounds read low 0.283 | locus YMR231W, strain pep5, active compounds read low 0.361 | locus YNL071W, strain lat1, active compounds read low 0.127 | locus YNL209W, strain ssb2, active compounds read low 0.753 | locus YNL248C, strain rpa49, active compounds read low 0.645 | locus YNL322C, strain KRE1 (second series), active compounds read low 0.783 | locus YNR049C, strain mso1, active compounds read low 0.432 | locus YOR001W, strain rrp6, active compounds read low 0.4 | locus YOR070C, strain gyp1, active compounds read low 0.499 | locus YOR080W, strain dia2, active compounds read low 0.701 | locus YOR083W, strain WHI5, active compounds read low 0.608 | locus YOR106W, strain vam3, active compounds read low 0.459 | locus YOR265W, strain rbl2, active compounds read low 0.676 | locus YOR270C, strain vph1, active compounds read low 0.214 | locus YOR290C, strain snf2, active compounds read low 0.424 | locus YPL051W, strain arl3, active compounds read low 0.414 | locus YPL078C, strain atp4, active compounds read low 0.391 | locus YPL106C, strain sse1, active compounds read low 0.568 | locus YPL240C, strain hsp82, active compounds read low 0.492

CCOC(=O)c1[nH]c(Cc2[nH]c(C(=O)OCC)c(C)c2C)c(C)c1C
inactive: locus YAL013W, strain DEP1, active compounds read low 1 | locus YBR229C, strain ROT2, active compounds read low 1.02 | [1] 1.02 | locus YDL101C, strain DUN1, active compounds read low 1.03 | locus YDL134C, strain PPH21, active compounds read low 1.01 | locus YDR150W, strain NUM1, active compounds read low 0.978 | locus YEL061C, strain CIN8, active compounds read low 1.01 | locus YGR078C, strain PAC10, active compounds read low 1.02 | locus YHR030C, strain SLT2, active compounds read low 1.06 | locus YHR087W, strain rtc3, active compounds read low 1.01 | locus YJR043C, strain POL32, active compounds read low 1.04 | locus YKL190W, strain CNB1, active compounds read low 1.01 | locus YLR039C, strain RIC1, active compounds read low 0.981 | locus YLR058C, strain SHM2 (second series), active compounds read low 1.02 | locus YLR085C, strain ARP6, active compounds read low 1.01 | locus YLR262C, strain YPT6, active compounds read low 0.981 | locus YML094W, strain GIM5, active compounds read low 0.988 | locus YMR219W, strain ESC1, active compounds read low 1.01 | locus YMR263W, strain SAP30, active compounds read low 1.02 | locus YMR307W, strain GAS1, active compounds read low 0.948 | locus YNL153C, strain GIM3, active compounds read low 1.02 | locus YNL298W, strain CLA4 (second series), active compounds read low 1.04 | locus YNL322C, strain KRE1, active compounds read low 1 | locus YNR030W, strain Alg12, active compounds read low 1.04 | locus YPL055C, strain LGE1, active compounds read low 0.994 | locus YPL241C, strain CIN2, active compounds read low 1.01 | locus YPR135W, strain CTF4, active compounds read low 1.08
